12-LOX inh – ALOX12 (human) lipoxygenase inhibition; P18054; purified 12hLO, xylenol orange hydroperoxide absorbance; Potency, µM (top dose mostly 108 µM), usual class: inhibitors; hit rate 1.1% among 580,000; AID 1671190
Target sequence (P18054 whole entry, looked up): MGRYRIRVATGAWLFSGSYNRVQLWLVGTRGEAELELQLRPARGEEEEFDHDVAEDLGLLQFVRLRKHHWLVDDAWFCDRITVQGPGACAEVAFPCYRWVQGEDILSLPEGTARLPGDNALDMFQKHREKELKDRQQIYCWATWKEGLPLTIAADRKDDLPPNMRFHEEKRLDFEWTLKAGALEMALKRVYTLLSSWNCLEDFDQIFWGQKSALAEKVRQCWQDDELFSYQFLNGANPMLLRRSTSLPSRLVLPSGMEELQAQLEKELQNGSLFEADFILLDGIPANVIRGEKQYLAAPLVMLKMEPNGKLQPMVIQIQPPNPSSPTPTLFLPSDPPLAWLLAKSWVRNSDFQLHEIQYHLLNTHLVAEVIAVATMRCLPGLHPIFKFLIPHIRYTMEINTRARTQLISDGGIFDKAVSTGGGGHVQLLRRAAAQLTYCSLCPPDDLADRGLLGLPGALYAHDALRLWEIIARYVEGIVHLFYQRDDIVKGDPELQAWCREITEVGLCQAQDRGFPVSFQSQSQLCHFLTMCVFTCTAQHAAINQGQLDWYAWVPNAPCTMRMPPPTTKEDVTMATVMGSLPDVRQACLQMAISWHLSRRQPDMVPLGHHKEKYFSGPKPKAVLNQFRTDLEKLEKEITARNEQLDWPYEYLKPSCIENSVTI
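Purified human 12hLO at 150 nM in 25 mM Hepes, 0.01% Triton X-100, pH 7.0, preincubated 15 min at room temperature with compound. Reaction started with 40 uM arachidonic acid, 30 min at room temperature. Hydroperoxide measured by Fe-xylenol orange, 573/405 nm absorbance ratio.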
IL1B secr inh – inflammasome signaling inhibition, IL-1 beta readout. THP-1 LPS/ATP IL-1B secretion, AlphaLISA, 16 h; stronger effect = lower value. activity change, % at 57.5 µM. hit rate 4.7% among 360,000; in the data active = activity change below about -50%; inconclusive = mostly about -30% to -49%
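Secreted IL-1B measured by AlphaLISA bead assay after 16 h compound exposure of THP-1 cells; compounds (final up to 57.5 uM) added 1 h before LPS (250 ng/mL) and ATP (1.25 mM) stimulation; lower signal means less secretion.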
HT1080 IDH1KD tx – HT-1080 IDH1 knockdown cell toxicity (counter line); HT-1080 IDH1 knockdown viability, ATP luminescence, 48 h; Potency, µM (series often up to 46.1 µM), hits mostly cytotoxic; hit rate 2% among 360,000; AID 686971
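Viability of IDH1-knockdown HT-1080 fibrosarcoma cells was assessed by CellTiter-Glo after 48 h at 37 °C with titrated compound; concentration-effect curves were classified by fit quality and response size.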
DT40 TDP1 CPT – DT40-hTDP1 cell growth loss with CPT | AID 686979 | chicken DT40 Tdp1-/-;hTDP1 cells + 20 nM CPT, ATP luminescence, 48 h | Potency, µM (series often up to 46.2 µM), most hits filed as inhibitors | hit rate 12% among 420,000; note: nearly all actives have a fitted effect of over 55% in size
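Chicken DT40 Tdp1-/- cells stably complemented with human TDP1 were seeded at 400 cells/well in medium containing 20 nM camptothecin, exposed to pin-transferred compounds, and grown at 37 °C for at least 48 hr. Viability was read as ATP luminescence.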
HT1080NT lethal – kills 2HG-producing HT-1080-NT fibrosarcoma cells; hit rate 1.6% among 360,000; HT-1080-NT fibrosarcoma viability, CellTiter-Glo ATP luminescence, 48 h; Potency, µM (doses to about 46.1 µM), usual class: cytotoxic;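 note: NT is the 2HG producing partner of a matched IDH1 knockdown line; nearly all actives have a fitted effect of over 55% in size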
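A 48-hour cytotoxicity screen used HT-1080-NT cells plated 2 hours before compound delivery. ATP-based CellTiter-Glo luminescence measured viability, normalized to DMSO and no-cell controls.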
DT40 TDP1 no CPT – qHTS for Inhibitors of human tyrosyl-DNA phosphodiesterase 1 (TDP1): qHTS in cells in absence of CPT | DT40 Tdp1-/- hTDP1 cells, no CPT, ATP luminescence, 48 h | Potency, µM (series often up to 46.2 µM), usual class: inhibitors | hit rate 15% among 420,000 | AID 686978, 2013; note: nearly all actives have a fitted effect of over 55% in size
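Camptothecin absent (DMSO only). Human TDP1-complemented DT40 knockout cells, 400 cells/well, 37 °C for minimum 48 hr; ATP measured via CellTiter-Glo, 30 min dark incubation, luminescence.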
Hits are given with their value; - = inactive; ? = inconclusive; . = no result given. The full list was thinned out, with hits kept by preference. Unless noted, calls come from the whole dose curve; as a rule, active = well fitted curve in the direction sought with a large enough effect; inconclusive = small, poorly fitted or top-dose-only effect, or another doubt; inactive = no such curve, though single readings can be large; an effect the other way counts as inactive or inconclusive.

SMILES	12-LOX inh	IL1B secr inh	HT1080 IDH1KD tx	DT40 TDP1 CPT	HT1080NT lethal	DT40 TDP1 no CPT
COc1ccc(S(=O)(=O)N2CCOCC2)cc1NC(=O)CCc1nc2ccccc2c(=O)[nH]1	-	-	-	?	-	-
Fc1ccc(-n2cc(-c3ccccc3)c3c(NCCc4ccccc4)ncnc32)cc1	-	.	.	?	.	?
CC(=O)c1ccc(N2CCN(c3ccc(C(N)=O)cc3[N+](=O)[O-])CC2)cc1	-	-	-	?	-	?
c1ccc(C2CCCN(CCNc3ncncn3)C2)cc1 (stereo unspecified)	-	.	.	.	.	.
Cc1noc(-c2cccs2)c1C(=O)NC(C)CCc1ccccc1 (stereo unspecified)	-	.	.	.	.	.
CC1(C)COCCN1C(=O)c1ccc(OCC2CCCO2)cc1 (stereo unspecified)	-	.	.	.	.	.
CC(C)N=C(N)N=C(N)Nc1ccc(Cl)cc1	-	?	?	25.9µM	?	9.2µM
CC1(C)CCC(=NNC(N)=S)CC1	?	-	-	?	-	29µM
Cc1ccc(NC(=O)C2CCCCC2)cc1	-	.	.	.	.	.
O=[N+]([O-])c1cc(S(=O)(=O)N2CCOCC2)ccc1NS(=O)(=O)c1ccccc1	-	-83	-	-	-	-
COc1ccc(N2C(=O)CSC23C(=O)N(Cc2cccc(C(F)(F)F)c2)c2ccccc23)cc1 (stereo unspecified)	-	.	.	?	.	15µM
O=C1/C(=C/c2cccnc2)CCC/C1=C\c1cccnc1	-	-107	?	2.1µM	?	2.1µM
COc1cccc(C(=O)Nc2cccc(-c3ccccc3)c2)c1	-	-	-	?	-	?
CCCNC(=O)C12CC3CC(C1)CC(c1ccc(C)cc1)(C3)C2	-	.	.	.	.	.
CCN(C(=O)COC(=O)c1c(C)nsc1NC)c1ccccc1	-	-	-	-	-	-
CC(=O)Nc1ccc(C2=NN(c3ccccc3)C(c3ccccc3)C2)cc1 (stereo unspecified)	-	-	-	?	-	23µM
CCOc1ccc(NC(=O)c2nc(S(=O)(=O)Cc3ccc(C)cc3)ncc2Cl)cc1	-	.	.	0.794µM	.	0.631µM
COc1cc(NC(=O)NCc2ccncc2)cc(OC)c1OC	-	-	-	-	-	-
COc1ccccc1-c1cccc([C@@H]2C[C@H]3[C@H](CON3C)CN2Cc2ccccc2)c1	-	-	-	?	-	20.6µM
CCC(C(=O)Nc1ccc(C)c(Cl)c1)n1c(=O)c(-c2ccccc2NC(C)=O)nc2ccccc21 (stereo unspecified)	-	.	.	21µM	.	13µM
CCc1ccc(C2=C(C)C(N3CCC(C(=O)NC4CCCC4)CC3)=NS2(=O)=O)cc1	-	.	.	.	.	.
CCOC(=O)c1cccc(NC(=O)c2cc3sccc3n2C)c1	-	-	?	?	-	21µM
CCOC(=S)SCC(=O)Nc1ncc(C)s1	?	-98	18µM	?	?	23µM
CC(C)(C)N1C(=O)[C@H]2[C@@H](c3ccc(Br)cc3)N3C(=O)N(c4cccc(Br)c4)C(=O)[C@@]3(Cc3ccccc3)[C@H]2C1=O	.	-	-	?	-	8.2µM
COc1ccc(CNCc2cccc(Cl)c2)cc1	-	-	-	?	-	-
SMILES	12-LOX inh	IL1B secr inh	HT1080 IDH1KD tx	DT40 TDP1 CPT	HT1080NT lethal	DT40 TDP1 no CPT
O=C(O)c1ccc(-c2ccc(/C=N/O)o2)cc1	-	.	.	.	.	.
O=C(CSc1nc2ncc(Br)cc2[nH]1)c1ccc([N+](=O)[O-])cc1	?	-	-	18µM	-	?
Cc1ccccc1CC(=O)N1CC(F)(F)C[C@H]1c1nnc(C2CC2)o1	-	.	.	.	.	.
Cc1cccc(C)c1NC(=O)CN(C)Cc1coc(-c2ccccc2)n1	-	.	.	.	.	.
Cn1c(-c2ccc(Cl)cc2)cnc1NCc1cc2c(cc1[N+](=O)[O-])OCO2	?	-82.4	-	?	-	?
NNc1cc(Cl)c(Cl)cc1[N+](=O)[O-]	-	.	.	.	.	.
O=C1Nc2ccc(Cl)cc2[C@@](C#CC2CC2)(C(F)(F)F)O1	.	.	.	?	.	16.8µM
O=C(CSc1nc(NC2CC2)c2ccccc2n1)NC1CCCC1	-	.	.	.	.	.
CCCSc1ncc(Cl)c(C(=O)Nc2c(C(=O)Nc3ccc(OC)cc3)oc3ccccc23)n1	-	.	.	?	.	?
CN1C(=O)/C(=N/OC(=O)c2ccccc2)c2ccccc21	-	-	-	7.31µM	-	11.6µM
Cc1cc(Cl)ccc1OCC(=O)N(Cc1ccco1)c1c(N)n(Cc2ccccc2)c(=O)[nH]c1=O	?	-	-	?	-	?
O=C(/C=C/c1cccc(Cl)c1Cl)c1ccc(OC(F)F)cc1OC(F)F	-	.	.	.	.	.
CCN(CC)C(=O)CN1C(=O)/C(=C/c2ccccc2)SC1=S	-	-62	-	18µM	-	15µM
N#Cc1ccc(CNC(=O)CCc2ccsc2)cc1	-	.	.	.	.	.
Nc1ccccc1C(O)(Cc1ccccc1)c1ccccc1 (stereo unspecified)	-	-	-	-	-	?
Cc1ccc(CCNC(=O)c2c[nH]c3ccc(S(=O)(=O)Nc4cccc(C(F)(F)F)c4)cc3c2=O)cc1	-	.	.	21µM	.	?
CSc1cccc(NC(=O)c2cc(S(=O)(=O)N3CCc4ccccc43)cn2C)c1	-	-	-	14.6µM	-	25.9µM
C=CCN(CC#CCN(C)C(=O)c1cccn1C(=O)OC(C)(C)C)Cc1ccc(OC)cc1OC	-	.	.	.	.	.

Screening data as filed in PubChem.
